The source of these data is PubChem BioAssay (EPA / NIEHS).

Records with an inconclusive call do not appear. Calls of active or inactive are those of the source. The calls were made as follows: active = hit-call score of the fitted dose curve at least 0.9, where 1 is the maximum; inconclusive = response in the unintended direction; inactive = score below 0.9.

Chain of human RAR-related Orphan Receptor gamma (RORg), RORC (gene 6097) (P51449 whole entry, looked up): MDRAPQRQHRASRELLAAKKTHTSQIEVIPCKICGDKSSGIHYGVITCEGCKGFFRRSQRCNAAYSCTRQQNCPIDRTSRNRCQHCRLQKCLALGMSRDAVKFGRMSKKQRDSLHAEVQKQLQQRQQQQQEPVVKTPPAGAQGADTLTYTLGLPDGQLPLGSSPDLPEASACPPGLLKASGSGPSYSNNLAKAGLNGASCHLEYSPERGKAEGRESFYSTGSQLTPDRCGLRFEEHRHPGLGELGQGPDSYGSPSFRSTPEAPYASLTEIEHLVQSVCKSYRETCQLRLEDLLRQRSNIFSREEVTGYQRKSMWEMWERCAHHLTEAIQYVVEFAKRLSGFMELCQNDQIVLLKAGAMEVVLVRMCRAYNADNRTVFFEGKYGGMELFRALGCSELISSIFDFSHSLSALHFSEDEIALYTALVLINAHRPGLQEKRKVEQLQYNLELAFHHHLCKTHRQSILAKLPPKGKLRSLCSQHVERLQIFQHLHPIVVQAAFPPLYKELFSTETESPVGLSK

This assay concerns the target human RAR-related Orphan Receptor gamma (RORg), RORC (gene 6097) (UniProt P51449). Nature of the assay: ATG_RORg_TRANS: Attagene TRANS-FACTORIAL HepG2 Assay for human RAR-related Orphan Receptor gamma (RORg) (AID 2283011).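 As to AC50: potency for induction of reporter transcripts above DMSO so activators.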 As for the experimental part: ATG_TRANS is a cell-based, multiplexed-readout assay that uses HepG2, a human liver cell line, with measurements taken at 24 hours after chemical dosing in a 24-well plate.ATG_RORg_TRANS is one of 30 assay component(s) measured or calculated from the ATG_TRANS assay. It is designed to make measurements of mRNA induction, a form of inducible reporter, as detected with fluorescence intensity signals by Reverse transcription polymerase chain reaction (RT-PCR) and Capillary electrophoresis technology.Data from the assay component ATG_RORg_TRANS was analyzed into 1 assay endpoint. This assay endpoint, ATG_RORg_TRANS, was analyzed in the positive analysis fitting direction relative to DMSO as the negative control and baseline of activity. Using a type of inducible reporter, measures of mRNA for gain-of-signal activity can be used to understand the reporter gene at the transcription factor-level as they relate to the gene RORC. Furthermore, this assay endpoint can be referred to as a primary readout, because this assay has produced multiple assay endpoints where this one serves a reporter gene function. To generalize the intended target to other relatable targets, this assay endpoint is annotated to the nuclear receptor intended target family, where the subfamily is orphan.
Human liver HepG2 cells are transiently transfected with multiple reporter transcription units (MRTUs) in 6-well plates using FuGene 6 reagent (Roche; 3 ml FuGene/1 mg DNA). The MRTU constructs are regulated by a cis-regulating element (promoter). […] A major difference between the CIS and TRANS system is that in CIS activities of endogenous TFs are measured, whereas the TRANS assay evaluates changes in activities of exogenous, chimeric NR-Gal4 proteins. […] At the end of 24 hour incubation, total RNA was isolated using TriZol reagent (Invitrogen). The isolated RNA is then reverse-transcribed using oligo(dT) primer and Mo-MLV reverse transcriptase (Invitrogen) with DNAse I (Ambion) treatment for 30 min. The one-tenth of the produced cDNA was amplified by PCR using Taq DNA polymerase (Invitrogen) and two reporter sequence-specific primers. The PCR products were fluorescently labeled by primer extension with 6-arboxyfluorescein (6-FAM) 5'-labeled reporter sequence-specific primer (2 min at 95 C, 20 s at 68 C and 10 min at 72 C) and these products were digested with 5U of HpaI (New England Biolabs) for 2h at 37 C. The fragments were purified using Qiaquick PCR columns (Qiagen), analyzed on an ABI 3130xL genetic analyzer (Applied Biosystems) with peak positions identified by using a set of X-rhodamine (ROX)-labeled MapMarker1000 molecular weight standards (BioVentures). The raw capillary electrophoresis data was processed using Attagraph software (Attagene).
Regarding `CS(=O)(=O)NC(=O)c1cc(Oc2ccc(C(F)(F)F)cc2Cl)ccc1[N+](=O)[O-]`, the compound was classed as inactive.
Take `c1ccc(NNc2ccccc2)cc1`: the outcome was inactive.
Same read-out and setting: the result for `[Cl-].[Cl-].[Hg+2]` reads “inactive”.
Still for that read-out and setting: with `N#CC(Br)(Br)C(N)=O` the entry was “inactive”; with `CCOc1cccc(C2(N3CCN(c4ccccc4)CC3)CCC(C)CC2)c1` (stereo unspecified), “inactive”; with `Nc1ccc(N=Nc2ccccc2)cc1`, “inactive”.
The same measure, in the same setting: with `Cc1ccc(N)cc1` the entry was “inactive”; with `O=Cc1ccco1`, “inactive”.
One may read the AC50 as the midpoint of the concentration-response curve, whichever way the signal moves. Take `CCCSC(=O)N(CCC)CCC`: the AC50 was 132 µM (active).
For the compound `CCN(CC)N=O`, the result was inactive.
The same measure, in the same setting: the result for `Oc1ccc2ccc3cccc4ccc1c2c34` reads “inactive”.
The same measure, in the same setting: with `Cn1cc(-c2ccccc2)c(=O)c(-c2cccc(C(F)(F)F)c2)c1` the entry was “inactive”.
Still for that read-out and setting: the result for `O=C(O)C1C2CCC(O2)C1C(=O)O` (stereo unspecified) reads “inactive”.
For `CCOC(=O)[C@]1(c2ccccc2)Oc2ccccc2[C@@H]1N`, the compound was classed as inactive.
In the case of `Nc1cc(Cl)cc(C(=O)O)c1Cl`, the outcome was inactive.
Turning to `O=[N+]([O-])C(Br)(CO)CO`, the result was inactive.
Still for that read-out and setting: with `c1ccc(C2CO2)cc1` (stereo unspecified) the entry was “inactive”; with `COC(=O)c1ccccc1N`, “inactive”.
As to `O=C1CCCO1`, the compound was classed as inactive.
Same read-out and setting: the result for `CC(O)CCO` (stereo unspecified) reads “inactive”; that for `OCCCl`, “inactive”.
On the same count and under the same terms, the result for `Nc1ccc([N+](=O)[O-])cc1` reads “inactive”; that for `[As]#[In]`, “inactive”; that for `CCNS(=O)(=O)C(F)(F)C(F)(F)C(F)(F)C(F)(F)C(F)(F)C(F)(F)C(F)(F)C(F)(F)F`, “inactive”.
In the case of `Clc1ccc(Cl)c(Cl)c1`, the outcome was inactive.
`CC(C)N(Cc1ccccc1)C(=O)C(C)(C)C`: the call was inactive.
As to `CCCCCCCCn1sccc1=O`, the compound was classed as inactive.
With `Cc1ccc(N=C=O)cc1N=C=O`, the compound was classed as inactive.
Still for that read-out and setting: the result for `COc1cc(C=O)cc2c1[C@H](COC(N)=O)[C@]1(OC(C)=O)ON2C[C@H]2[C@@H]1N2C(C)=O` reads “inactive”; that for `OCCCBr`, “inactive”.
For the compound `CC(C)(OOC(C)(C)c1ccccc1)c1ccccc1`, the outcome was inactive.
As for `OCCOCCO`, the compound was classed as inactive.
Turning to `ClC1=C(Cl)[C@]2(Cl)[C@H]3[C@H]([C@@H]4C=C[C@H]3C4)[C@@]1(Cl)C2(Cl)Cl`, the outcome was inactive.
In the case of `CN(C)c1ccc(C(=O)c2ccc(N(C)C)cc2)cc1`, the result was inactive.
The same measure, in the same setting: with `Nc1ccc(Oc2ccc(N)cc2)cc1` the entry was “inactive”; with `Nc1ccc(Cc2ccc(N)cc2)cc1`, “inactive”.
